Our source for the inhibition values is ChEMBL document CHEMBL3433997, “St. Jude Leishmania screening dataset” (2016).

The structures appear in SMILES notation.

The target of this test is Glucose transporter (Leishmania mexicana) (UniProt O61059). As to the kind of experiment: ST_JUDE_LEISH: Cytotoxicity at 2uM final concentration against transgenic Leishmania Mexicana promastigotes LmGT2 that are glucose transport deficient and complemented with the L. Mexicana glucose transporter 2. Activity is measured by DNA content using SYBR green in vitro. Format: functional.
With `Cc1nc2nc(N)nc(N)c2c(C)c1Cc1cccc(C(F)(F)F)c1`, the inhibition was -2.32%.

Consider `O=C(Nc1ccc(Cl)c(Cl)c1)N1CCc2ccc(OCCCN3CCCCC3)cc2CC1`, for which the inhibition worked out at 20.3%.

With `c1ccc2c(c1)cc(CNCCCN1CCN(CCCNCc3cc4ccccc4c4ccccc34)CC1)c1ccccc12`, the inhibition was -0.41%.

`CNCCNCc1ccc(-c2ccc(-c3nc4cc(F)ccc4[nH]3)cc2)cc1`: the inhibition came out at 0.13%.

As for `Cc1cc(O)c(-c2ccc(OCc3ccc(Cl)cc3)cc2)c(C)n1`, the inhibition was -0.29%.

For the compound `Cc1ccc(CNC(=N)NC(=O)c2nc(Cl)c(NCc3ccc(Cl)cc3)nc2N)c(C)c1`, the inhibition came out at 1.11%.

`COc1cc(-c2[nH]c(-c3ccc(OCCN(C)C)cc3)cc2-c2ccncc2)ccc1Cl`: the inhibition worked out at 1.76%.

Consider `O=C(c1cncc(-c2ccccc2)c1)N(Cc1cncn1Cc1ccccc1F)CC1CC1`, for which the inhibition is -0.58%.

Regarding `O=C(NNC(=O)c1ccc(CN2CCC(c3nc4ccccc4[nH]3)CC2)cc1)Nc1ccc(Oc2ccccc2)cc1`, the inhibition came out at 1.36%.

Turning to `CCCC(CNCc1cccc(C)c1)CNc1cc(=O)c2ccccc2[nH]1` (stereo not given), the inhibition came to 11.9%.

With `COc1cc(N(C)Cc2cnc3nc(N)nc(N)c3n2)cc(OC)c1OC`, the inhibition came out at 3.15%.

Consider `COc1ccc(CN(C)CCCc2ccc(NC(=O)Cc3ccc4nc(-c5ccccc5)ccc4c3)cc2)cc1OC`, for which the inhibition is 6.65%.

For the compound `O=S(=O)(c1cccc(Cl)c1F)N(CCC(O)(C(F)(F)F)C(F)(F)F)Cc1cccc(O)c1`, the inhibition was -0.05%.

For `CCCCCCOc1ccc(N2C(N)=NC(N)=NC2(C)C)cc1`, the inhibition amounted to 0.46%.

Regarding `CCCOc1cc(NC(=O)Nc2ccnc3ccccc23)cc(OCCC)c1`, the inhibition was found to be 3.42%.

With `Cc1cc(CN2CC[C@H](NC(=O)c3ccc(Cl)c(Cl)c3)C2)ccc1OC1CCN(C)C1` (stereo not given in full), the inhibition was -0.09%.

Take `Fc1ccc(CNc2nc(-c3ccc(F)c(C(F)(F)F)c3)n(-c3cccc(C(F)(F)F)c3)n2)cc1`: the inhibition stood at 3.42%.

In the case of `CN1CCN(CC(=O)Nc2cccc(-c3cccc(-c4nc5cc(F)ccc5[nH]4)c3)c2)CC1`, the inhibition came out at 3.51%.

Consider `C=C(C)COc1ccc(-c2n[nH]c(C(F)(F)F)c2-c2ccccc2OC)c(O)c1`, for which the inhibition was found to be 6.48%.

Take `COc1cccc(C=NNc2cc(C)nc3c(OC)cccc23)c1`: the inhibition came to 0.35%.

For `CC1=C(C(=O)Nc2cc3cn[nH]c3cc2F)C(c2cccc(O)c2F)CC(=O)N1` (stereo not given), the inhibition worked out at 0.72%.

As for `CCOc1cc(N)c2nc3ccc([N+](=O)[O-])cc3cc2c1`, the inhibition was 6.39%.

Consider `COc1ccc(-c2cccc(NC(=O)c3ccc(C#N)cc3)c2)cc1CN1CCCN(C)CC1`, for which the inhibition was 0.9%.

`O=c1cc(NCCCNCc2ccc(Cl)c(Cl)c2)[nH]c2ccc(Cl)cc12`: the inhibition is -9.23%.

In the case of `O=C(Nc1cc(Cl)ccc1O)c1ccc(Oc2ccc(C(=O)Nc3cc(Cl)ccc3O)cc2)cc1`, the inhibition was -1%.

On to `COc1cc(Cc2cnc(N)nc2N)ccc1OCc1ccc(F)c(F)c1`, for which the inhibition is 4.59%.

In the case of `COc1ccc(OC)c2c1CC1NCC2c2c(OC)ccc(OC)c21` (stereo not given), the inhibition stood at 0.54%.

`O=C(NCCN1CCCC1)c1cc(-c2ccc(Cl)c(O)c2)c(-c2ccncc2)o1`: the inhibition stood at 0.49%.

Consider `Cc1cccc2nc(-c3ccc(-c4ccc(CN5CCN(CCC#N)CC5)cc4)cc3)[nH]c12`, for which the inhibition was 11.8%.

With `CCOc1c(Br)cc(C)cc1CNCCCNc1nc2ccccc2[nH]1`, the inhibition stood at 1.33%.

Turning to `O=C(Nc1ccc(Cl)c(Cl)c1)N[C@H]1CCN(CCCCCNC(=O)C2CC2c2ccc(Cl)c(Cl)c2)C1` (stereo not given in full), the inhibition is 10.6%.

Take `Fc1ccc(C=NN=c2cc[nH]c3ccc(C(F)(F)F)cc23)cc1`: the inhibition worked out at 5.46%.

With `O=C(NC(Cc1ccccc1)C(=O)O)c1cc(=O)c2ccccc2o1` (stereo not given), the inhibition came to 0.99%.

For the compound `CC(=O)Nc1cccc(Nc2c3ccccc3nc3ccccc23)c1`, the inhibition was found to be 0.54%.

With `Cc1cc(N2CCN(CC3CCN(C)CC3)CC2)nc(Nc2ccc(Cl)cc2)n1`, the inhibition amounted to 2.21%.

On to `CC(C)c1ccc(CN2CCCCC(NC(=O)c3cc(-c4ccccc4Cl)cs3)C2)cc1` (stereo not given), for which the inhibition was -4.09%.

As for `Cc1cc(Nc2cccc(C(F)(F)F)c2)nc2ccc(NC(=O)c3ccc(=O)[nH]c3)cc12`, the inhibition is -0.59%.

For `O=[N+]([O-])c1cccc(C=NNc2nc(=Nc3ccccc3)[nH]c(=Nc3ccccc3)[nH]2)c1`, the inhibition was -0.18%.

For the compound `CC(=O)Nc1ccc(NC(=O)c2cc(-c3cc(Cl)ccc3O)n[nH]2)cc1`, the inhibition is 2.29%.

`COc1ccc(C=Cc2ccc(-c3c(C)[nH]c(C)c(Cl)c3=O)cc2)cc1OC`: the inhibition came out at 0.92%.

As usually defined, the inhibition is the change of the read-out against control, counted positive when it falls.
